Screening results as filed in PubChem.
TRPML1 agonist: agonists of human TRPML1 channel; Q9GZU1; TRPML1-expressing cells, Ca2+ dye fluorescence, FDSS; activation, % (test concentration not listed); 410,000 compounds, 0.12% hits; AID 624414; in the data active = activation above about 50%; inconclusive = mostly about 30% to 49%; also: 0% is about no effect
Target sequence (Q9GZU1 whole entry, looked up): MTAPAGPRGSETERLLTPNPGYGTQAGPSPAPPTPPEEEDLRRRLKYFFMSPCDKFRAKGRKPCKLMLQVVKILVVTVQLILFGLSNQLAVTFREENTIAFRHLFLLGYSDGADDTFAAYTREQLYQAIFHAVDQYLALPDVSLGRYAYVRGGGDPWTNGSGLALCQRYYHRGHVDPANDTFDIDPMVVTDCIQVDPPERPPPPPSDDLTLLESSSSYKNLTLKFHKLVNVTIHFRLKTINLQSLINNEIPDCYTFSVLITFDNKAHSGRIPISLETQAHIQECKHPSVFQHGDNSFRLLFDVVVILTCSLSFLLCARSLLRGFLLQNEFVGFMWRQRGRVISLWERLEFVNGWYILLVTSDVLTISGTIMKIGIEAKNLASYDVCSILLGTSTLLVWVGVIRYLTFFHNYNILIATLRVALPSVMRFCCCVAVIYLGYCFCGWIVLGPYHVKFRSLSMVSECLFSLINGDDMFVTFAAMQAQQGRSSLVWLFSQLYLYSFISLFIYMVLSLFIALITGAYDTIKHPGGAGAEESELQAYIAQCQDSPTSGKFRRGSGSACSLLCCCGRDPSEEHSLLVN
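Agonist activity was taken from a 110 s kinetic Ca2+ dye read on the FDSS after pinning compounds onto TRPML1-DL cells. The cells were seeded at 1,500/well with Tet inducer, incubated about 16 h, then dye-loaded at room temperature.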
TRHR enhancer-1: allosteric enhancers of human TRH receptor; TRHR cells, fluo-8 calcium fluorescence, EC20 TRH enhancement; enhancement, % at 2 µM; 360,000 compounds, 0.66% hits; AID 493056; in the data active = enhancement above about 30%; also: 0% is about no effect
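TRHR-expressing cells loaded with fluo-8 calcium dye were read kinetically (ex 480/em 530) during compound addition, then stimulated with an EC20 of TRH (10 nM final). Enhancement of the Gq-mediated intracellular calcium response was scored.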
TRHR agonist-1: activates the human TRH receptor. P34981. TRHR cells, calcium flux fluo-8, FDSS agonist mode. activation, % at 2 µM. 360,000 compounds, 0.18% hits. AID 493084; in the data active = activation above about 30%; also: 0% is about no effect
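Steps: seed TRHR cells overnight; add fluo-8 no-wash Ca dye, RT 30 min–1.5 h; record 10 s baseline; pin-transfer compounds; monitor fluorescence 1 cycle/s for the agonist window. Calcium increases flag candidate agonists.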
TRPV1 potentiator: potentiators of human vanilloid receptor 1 (TRPV1) | 320,000 compounds, 0.02% hits | potentiation, % at 8.33 µM | TRPV1-expressing cells, Fluo-8 calcium influx, capsaicin EC20 potentiation | Q8NER1; in the data active = potentiation above about 80%; inconclusive = between about 30% and that limit; also: 0% is about no effect
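Cells expressing TRPV1 were dye-loaded with Fluo-8 and read kinetically: 10 s baseline, 3 min after compound (agonist portion), then 2 min after EC20 capsaicin (allosteric enhancer portion). Calcium-bound dye fluorescence at 480/520 nm.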
TRPV1 agonist: agonists of human vanilloid receptor 1 (TRPV1); AID 540275; activation, % at 8.33 µM; 320,000 compounds, 0.19% hits; Q8NER1; TRPV1-expressing cells, Fluo-8 calcium influx, agonist mode; in the data active = activation above about 80%; inconclusive = between about 30% and that limit; also: 0% is about no effect
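TRPV1-expressing cells were cultured overnight at 35.5C and loaded with Fluo-8 calcium dye for 40 to 90 min at room temperature. After a 10 s baseline, compound was added and calcium influx was read kinetically for 3 min (ex 480/em 520 nm).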
TRPML1 inh: inhibitors of human TRPML1 channel; activity change, negative = inhibition, % (concentration not given with the values); TRPML1-inducible cells, Ca2+ dye fluorescence, FDSS; active compounds read low; inhibition of EC80 agonist-evoked calcium signal; 390,000 compounds, 0.02% hits; AID 624415; in the data active = activity change below about -50%; inconclusive = between about -30% and that limit;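 also: stimulus is agonist 54-4 at its EC80 concentration; % is scaled to controls: 0 for no effect and ±100 for the full control effect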
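TRPML1-DL cells, Tet-induced overnight (~16 h, 37 °C) at 1,500 cells/well, were loaded with Ca8 no-wash dye plus quencher for 45-90 min at room temperature. Compounds were pinned during FDSS kinetic reading; agonist 54-4 at EC80 (4 uM final) then added.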
TRHR enhancer-2: confirmation of human TRH receptor allosteric enhancers. shares compounds with TRHR enhancer-1. TRH receptor cell assay, enhancer confirmation qHTS. activity change, negative = inhibition, % at 46.1 µM. 970 tested, under 10 active. AID 493076;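 also: compound effect scored on response to added TRH at EC20 of 10 nM; 0% is about no effect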
TRHR agonist-2: human TRH receptor agonism confirmation; Potency, µM (titrated, usually from 46.1 µM), for inactives: at the highest dose activation, usual class: activators; 970 compounds, 8% hits; TRHR-expressing cells, agonist activation read-out; shares compounds with TRHR enhancer-1; also: potency is read from the fitted curve at half-maximal effect; 0% is about no effect; nearly all actives have a fitted effect of over 75% in size
Starred values were filed as active, the others as inactive; ? = inconclusive; · = not tested or not shown; ! = not active in a repeat. Only some compounds are listed: those with a hit (about 0.96% of all), similar ones and a draw of the others. Unless noted, calls follow the shape of the dose curve; as a rule, active = well fitted curve in the direction sought with a large enough effect; inconclusive = small, poorly fitted or top-dose-only effect, or another doubt; inactive = no such curve, though single readings can be large; an effect the other way counts as inactive or inconclusive.

SMILES | TRPML1 agonist | TRHR enhancer-1 | TRHR agonist-1 | TRPV1 potentiator | TRPV1 agonist | TRPML1 inh | TRHR enhancer-2 | TRHR agonist-2
CCOC(=O)C1CCCN(c2c(Nc3ccc(C)c(C)c3)c(=O)c2=O)C1 (stereo not given) | -1 | 57* | -1 | -5 | 4 | -7 | -3 | 3%
Cc1ccc(S(=O)(=O)/N=C2\C=C(Nc3cccc(C(=O)O)c3)C(=O)c3ccccc32)cc1 | 8 | 0 | 0 | 9 | -2 | 19 | · | ·
CS(=O)(=O)c1cccc(-c2csc(N3CCC(C(N)=O)CC3)n2)c1 | · | 48*! | 0 | 3 | 18 | · | 4 | 7%
O=C(O)c1ccc(S(=O)(=O)N2CCSCC2)cc1 | 0 | 51* | 0 | ? | -2 | -11 | -3 | 0%
Oc1ccc2ccccc2c1/C=N/Nc1nnc(-c2ncc[nH]2)c2ccccc12 | 2 | 13 | 46* | -25 | 4 | -3 | ? | 23µM*
CC(C)(C)n1ncc2c(=O)n(Cc3c(F)cc(Cl)cc3F)cnc21 | 2 | · | · | · | · | -14 | · | ·
Cc1ccc(-c2[nH]ncc2CNC(C)c2ccccc2)cc1 (stereo not given) | 0 | · | · | · | · | · | · | ·
COc1ccc2[nH]c(O)c(N=NC(=N)N)c2c1 | 1 | 62* | 1 | 8 | -2 | -9 | 2 | -1%
C[C@H](C(=O)OCO/N=[N+](\[O-])N1CCCC1)c1cccc2ccccc12 | 1 | · | · | · | · | 15 | · | ·
Cc1c(NC(=O)Cn2nc(C(F)(F)F)c3c2CCCC3)c(=O)n(-c2ccccc2)n1C | -1 | 58* | 0 | 13 | -3 | 7 | -10 | -1%
Cc1csc(NC(=O)c2sc3nc(-c4cccs4)ccc3c2N)n1 | ? | 6 | 51* | 1 | 14 | -1 | 4 | 10µM*
COc1cccc(C2CC(C(F)(F)F)n3ncc(C(=O)NC(C)(C)C)c3N2)c1 (stereo not given) | -1 | -3 | 0 | 10 | -2 | -4 | · | ·
COC(=O)C[C@H]1c2cc(F)ccc2S(=O)(=O)N1C1CC1 | -1 | · | · | · | · | · | · | ·
CCOC(=O)Cn1c(=O)c(F)cn(Cc2ccc(OC)c([N+](=O)[O-])c2)c1=O | -1 | 67* | 1 | 4 | 0 | -16 | -3 | -1%
CCOC(=O)c1[nH]cnc1C(=O)Nc1ccc(C)cc1 | -1 | 51* | 0 | -23 | 18 | -5 | -2 | 5%
CCNc1nc(C#N)nc(N2CCOCC2)n1 | -1 | · | · | · | · | · | · | ·
CC1CCN(C(=O)c2cnn(-c3cccc(Cl)c3)c2C2CCN(C(=O)OC(C)(C)C)CC2)CC1 | 0 | 12 | 0 | · | · | 0 | · | ·
Cc1ccnc2c(O)cccc12 | 0 | · | · | · | · | · | · | ·
CC1Cc2ccccc2C[N+]1(C)CC(=O)c1ccc(I)cc1 (stereo not given) | -1 | · | · | · | · | · | · | ·
O=C(Nc1cc(C(F)(F)F)ccc1N1CCOCC1)C1CC1 | -1 | 49* | 0 | -8 | -1 | 14 | -9 | 0%
COc1ccc(CN2CCN(Cc3ccc(CO)o3)CC2CCO)cc1C (stereo not given) | 0 | 57* | 0 | 4 | -1 | -2 | -1 | 1%
c1ccc2c(N=NN3CCCCC3)ccnc2c1 | 1 | · | · | · | · | · | · | ·
Cc1ccc(Cn2ccc(C3CC3)n2)cc1 | 1 | 51* | -1 | ? | 4 | -17 | -1 | -1%
CC(C)(C)c1ccc(OCCCC(=O)NNC(=O)c2ccccc2O)cc1 | 1 | 41* | 0 | 24 | 11 | 27 | -4 | 0%
Cn1cnc2c(NCc3ccccc3)nc(Cl)nc21 | 0 | · | · | · | · | · | · | ·
SMILES | TRPML1 agonist | TRHR enhancer-1 | TRHR agonist-1 | TRPV1 potentiator | TRPV1 agonist | TRPML1 inh | TRHR enhancer-2 | TRHR agonist-2
CC1CCCC(NC(=O)C2c3ccccc3C(=O)N2Cc2cccs2)C1C (stereo not given) | 2 | 44* | 0 | 13 | 3 | 23 | -14 | 1%
Cc1[nH]nc2c1C1(C(=O)Nc3ccc([N+](=O)[O-])cc31)C(C#N)=C(N)O2 (stereo not given) | 0 | 116* | 1 | 11 | -1 | 43 | 3 | 4%
CC(C)(C)c1ccc(C(=O)NCC(=O)OC(C(=O)Nc2cc(C(F)(F)F)ccc2Cl)c2ccccc2)cc1 (stereo not given) | · | -11 | 1 | · | · | · | · | ·
CN(Cc1ccccc1)C(=O)c1nc2ccccn2c1CNCCCOc1cccnc1 | -1 | -5 | 4 | 6 | 4 | 41 | · | ·
CC(=O)c1cccc(NC(=O)Nc2ccccc2)c1 | 0 | -5 | 1 | -5 | ? | 6 | · | ·
COc1cccc(NC(=O)c2cc3ccccc3o/c2=N\O)c1 | · | 49* | 0 | -1 | 29 | · | 6 | -1%
Cc1cc2c(s1)c1cnn(Cc3ccc(Cl)cc3)c(=O)c1n2C | · | 0 | 0 | · | · | · | · | ·
COc1cccc(CNc2nc3c(-c4ccccc4)nnn3c3ccccc23)c1 | 0 | 30 | -2 | · | · | -16 | · | ·
O=C(COc1ccccc1C(=O)Nc1ccccc1F)Nc1ccc(Br)cc1 | 0 | · | · | · | · | · | · | ·
CN(C(=O)COc1ccccc1C(=O)Nc1ccccc1)c1ccccc1 | 0 | · | · | · | · | · | · | ·
Cc1cc(C(=O)COC(=O)c2ccccc2O)c(C)n1CC1CCCO1 (stereo not given) | 2 | 3 | 0 | -15 | ? | 14 | · | ·
Cc1ccc(NC(=O)NN2CCN(C)CC2)cc1C | 0 | 41* | 0 | 17 | -4 | -11 | 5 | -1%
COc1cc(C(=O)Nc2cccc(NC(=O)c3ccccc3)c2)cc(OC)c1OC | 1 | -2 | -1 | 9 | -1 | -7 | · | ·
CS/C(=C\[N+](=O)[O-])Nc1ccc(OC(F)(F)F)cc1 | 0 | 43* | 1 | 3 | 0 | 4 | -3 | ?
COc1ccc(Oc2nccc(OC)c2C#N)cc1 | 2 | 43* | 0 | 20 | 6 | 17 | -4 | -1%
COc1cccc(C2c3[nH]c4ccccc4c3CCN2Cc2cnn(C)c2)c1 (stereo not given) | 0 | 61* | 0 | -2 | 3 | -10 | 3 | ?
COc1ccc(Nc2nc(N)c([N+](=O)[O-])c(N3CCCC3)n2)cc1 | 6 | 3 | 0 | -5 | 1 | 13 | · | ·
